The list is not random: actives were taken first. Their share in the collection is about 3.5%.
FBW7 act: human FBW7 E3 ligase activation, primary screen | hit rate 0.13% among 650,000 | normalized activity (activation), % at 26.1 µM | AID 1259310 | AlphaScreen FBW7–phospho-cyclin E peptide binding, activator screen; in the data active = normalized activity above about 1.9%;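 note: purified mutant Fbw7 with reduced substrate affinity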
TEAD-YAP inh: TEAD-YAP interaction inhibition; HEK-TIYL cells, TEAD-Gal4/YAP UAS-luciferase luminescence; inhibition, % at 9.12 µM; hit rate 1.4% among 640,000; in the data active = inhibition above about 32%;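 note: 0% = median of test compound wells and 100% = reference inhibitor wells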
MITF primary: human MITF inhibition, primary screen; hit rate 0.91% among 650,000; AlphaScreen MITF homodimerization, bead proximity signal; inhibition, % at 2.6 µM; O75030; AID 1259374; in the data active = inhibition above about 50%;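 note: 0% = vehicle wells with protein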
Target sequence (O75030 whole entry, looked up): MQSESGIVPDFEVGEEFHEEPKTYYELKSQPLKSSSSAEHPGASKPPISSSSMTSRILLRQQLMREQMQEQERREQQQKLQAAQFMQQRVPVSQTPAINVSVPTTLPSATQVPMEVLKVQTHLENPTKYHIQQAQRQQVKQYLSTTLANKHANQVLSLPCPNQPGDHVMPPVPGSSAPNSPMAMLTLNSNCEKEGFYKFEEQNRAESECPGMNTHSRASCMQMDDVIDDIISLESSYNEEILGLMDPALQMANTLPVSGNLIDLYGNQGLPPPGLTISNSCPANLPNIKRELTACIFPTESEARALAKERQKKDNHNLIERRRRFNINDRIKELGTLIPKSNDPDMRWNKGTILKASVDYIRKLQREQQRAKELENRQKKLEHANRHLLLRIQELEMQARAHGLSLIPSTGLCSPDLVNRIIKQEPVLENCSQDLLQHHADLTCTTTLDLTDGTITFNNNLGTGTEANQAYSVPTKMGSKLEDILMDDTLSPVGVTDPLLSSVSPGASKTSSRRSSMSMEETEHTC
GPR151 activ: human GPR151 activation. Q8TDV0. PathHunter beta-arrestin GPR151 cells, luminescence. activation, % at 11.2 µM. hit rate 1% among 650,000. AID 1508602; in the data active = activation above about 4.9%;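 note: 0% = median of compound wells and 100% = cells with positive control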
GPR151 conf act: human GPR151 activation, confirmation screen; shares compounds with GPR151 activ; GPR151 PathHunter beta-arrestin cells, luminescence, 90 min; % of EA-reagent control over plate median; activation, % at 11.2 µM; 6,700 tested, under 10 active; AID 1508609;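 active = mean percent activation across replicates above the confirmation screen cutoff of 4.91%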
GPR119 ag: GPR119 activation, counter-screen for GPR151 activators | shares compounds with GPR151 activ | hit rate 0.3% among 6,700 | GPR119 PathHunter beta-arrestin cells, luminescence, 90 min; 0 = compound-well median, 100 = enzyme-acceptor control | activation, % at 11.2 µM;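 active = mean percent activation in the counterscreen above 29.09%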;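 note: counterscreen on off-target GPR119 to flag nonselective hits from the GPR151 activator screen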
The depositor's hits bear a star; / = no result given; ! = repeats disagree.

SMILES	FBW7 act	TEAD-YAP inh	MITF primary	GPR151 activ	GPR151 conf act	GPR119 ag
CCCCCCCCCCCCCCCC(=O)C(F)(F)F	0	/	2	5.0*!	-1	-10
O=c1c2ccccc2nc(SCc2c(F)cccc2Cl)n1C1CC1	0	-6	-12	5.1*	0	8
O=C(NCC1CCCN(C(=O)C2CCCC2)C1)c1ccc(F)cc1 (centres undefined)	0	5	-9	7.3*	1	2
O=C(NCc1ccccc1Cl)C1CCC(Cn2c(SCc3cccc(F)c3)nc3ccccc3c2=O)CC1 (centres undefined)	0	-3	-8	0	/	/
CCOC(=O)c1c(/N=c2\oc3c(OC)cccc3cc2C(=O)Nc2cccc(C)c2)sc2c1CCCC2	0	-1	9	-1	/	/
COc1cccc(N2CCN(C(=O)C3=C(C)C(=O)OC34CCCCC4)CC2)c1	0	-2	-5	5.6*	0	1
Cc1ccc(CCN2CC(C(=O)NCCN(C)C)CC2=O)cc1 (centres undefined)	0	-5	3	0	/	/
COc1cc(OC)cc(-n2nc(C(=O)NC3CCCCC3)c3ccccc3c2=O)c1	0	5	4	1	/	/
Cn1c(=O)c2c(nc(NN)n2Cc2ccccc2)n(C)c1=O	0	3	6	6.8*	-1	-7
Cc1ccc2c(c1)C(=O)CC(c1ccc3c(c1)OCCO3)O2 (centres undefined)	0	-50	-1	1	/	/
CC1(C)C(=O)Nc2ccccc2N1C(=O)COC(=O)c1ccc([N+](=O)[O-])o1	0	3	-3	5.7*	-1	1
Cc1cc(NC(=O)COc2cc(F)ccc2[N+](=O)[O-])n(-c2ccccc2)n1	0	-1	-8	15*	-1	-10
CC(=O)N1CCc2cc(Br)cc(S(=O)(=O)Nc3cccc(Cl)c3)c21	0	4	-11	-1	/	/
Cc1ccc(NC(=O)c2ccccc2NC(=O)C(C)(C)C)cc1	1	5	4	-1	/	/
CC(C)c1nc(C(=O)N2CCCC(N3CCOCC3)C2)cs1 (centres undefined)	0	5	-7	6.7*	-2	-19
O=C(Sc1cccc2cccnc12)N1CCOCC1	0	3	13	-1	/	/
CCOC(=O)c1[nH]c(C)c(CNC2CCCCC2)c1C	0	3	13	1	/	/
CCN(CC)S(=O)(=O)c1cc(C(=O)Nc2ccc(I)cc2)ccc1Cl	0	4	2	0	/	/
CC(C)c1ccccc1OCCCNC(C)(C)C	0	12	38	7.1*	0	1
O=c1/c(=C\c2ccccc2)sc2nc3ccccc3n12	0	-18	-4	1	/	/
COc1ccc(-c2noc(N3CCC(C(=O)NCc4ccc5c(c4)OCO5)CC3)n2)cc1	0	0	9	7.9*	0	3
Nc1cc2c(cc1C(=O)c1cccc(Br)c1)OCCO2	0	5	-2	5.4*	0	3
COc1ccc(CC2(CCC(=O)NC3CCC(O)CC3)CCC(=O)N2)c2ccccc12 (centres undefined)	0	-1	-14	0	/	/
CC1(CC(=O)N/N=C/c2cccc(Br)c2)OCCO1	0	-10	2	-1	/	/
Cn1cc(C(=O)NCc2ccco2)c2ccccc2c1=O	0	-8	10	-1	/	/
SMILES	FBW7 act	TEAD-YAP inh	MITF primary	GPR151 activ	GPR151 conf act	GPR119 ag
O=C(Nc1ccc(S(=O)(=O)Nc2nccs2)cc1)c1ccc([N+](=O)[O-])cc1Cl	0	-2	8	5.2*	0	-2
O=C(CSc1nnc2ccc(-c3cccnc3)nn12)N1CCc2ccccc21	1	-5	9	5.4*	1	4
Cc1ccc(C(=O)N2CCN(Cc3ccc4c(c3)OCO4)CC2)o1	0	2	5	10*	0	-12
Cc1ccc(C(=O)Nc2nnc(S(=O)(=O)N3c4ccccc4CC3C)s2)cc1 (centres undefined)	0	-3	-4	5.6*	0	-2
CS(=O)(=O)N(CC(=O)N1CCCC1)c1ccc2c(c1)OCCO2	0	9	6	9.5*	-1	-10
O=C1CN(C(=O)COC(=O)c2ccc([N+](=O)[O-])o2)c2ccccc2N1	0	6	-7	-1	/	/
Clc1cc(NCCN2CCOCC2)ncn1	0	6	12	5.7*!	1	-4
O=C(O)CCCn1c(=O)oc2ccccc21	2	-2	4	0	/	/
COc1ccc(-c2nc(NCCO)c3ncn(C4CCCCC4)c3n2)cc1	0	-4	12	6.0*	1	-4
Cc1cc2ccccc2n1CCNC(=O)c1ccc(Br)cc1	0	-13	1	5.0*	0	7
Cc1ccc(C(=O)/C=C\N2CCCCC2)cc1	0	-6	14	5.2*	-3	-30
CCCNc1nc(Nc2ccc(C)cc2)nc(N2CCCC2)n1	0	5	-1	4.9*	0	-5
CCn1c2ccccc2c2cc(/C=N/n3cn[nH]c3=S)ccc21	0	22	8	5.0*	-1	-8
O=C(NCCc1ccccc1)C1CCN(C(=O)NCc2ccccc2)CC1	0	1	6	0	/	/
CC(C)c1ccc(N(C(=O)c2snc(C(N)=O)c2N)C(C)C(=O)NC2CCCC2)cc1 (centres undefined)	0	-1	19	-1	/	/
COc1c(Cl)cc(C(=O)NCc2ccc3c(c2)OCO3)cc1Cl	0	-6	0	5.9*	0	-8
COc1ccc(-n2nc3c(c2NC(=O)c2c(F)cccc2F)CS(=O)(=O)C3)cc1	1	1	17	7.1*	5	9
COc1ccc(N2C(=O)CCCC2=O)cc1	0	0	-1	1	/	/
C=CCN1C(=O)C(CC(=O)Nc2ccccc2F)S/C1=N/c1nc2ccccc2s1 (centres undefined)	0	-4	-2	0	/	/
CC1=CC(C)(C)N(C(=O)CN2C(=O)c3cccc([N+](=O)[O-])c3C2=O)c2ccccc21	0	-3	-3	0	/	/
Cc1ccc(/C=C2/SC(=S)N(CC(=O)Nc3ccccc3O)C2=O)cc1	0	-3	8	7.3*	1	-4
COc1cccc(C2C(C(=O)OC3CCCC3)=C(C)NC3=C2C(=O)CC(c2ccccc2)C3)c1OC (centres undefined)	0	4	-19	-1	/	/
COc1cc(NC(=O)CSc2nnnn2-c2ccc(OC)c(OC)c2)cc(OC)c1	0	3	1	5.0*	0	1
Cc1ccc(-c2c(F)c(F)c(F)c(F)c2C(=O)O)cc1	0	0	14	1	/	/
O=C(NC1CC1)c1cccc(N2CCN(Cc3ccc4c(c3)OCO4)CC2)n1	0	25	0	1	/	/

Screening results: PubChem BioAssay, The Scripps Research Institute Molecular Screening Center
